The structures appear in SMILES notation. Screen size: about 96,000 compounds; about 100 (0.1%) were called active. Only a selection was taken, and actives are over-represented in it overall. Potency and affinity values are given separately. A number with no mark means an inactive call.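 Rule for the calls: active = displacement above 50% at 20 µM plus a fluorescence interference ratio under 1.5; inactive = the rest.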

This experiment addresses Bcl-2-like protein 10 (Homo sapiens) (UniProt Q9HD36). Briefly: Bcl-B/TR3 peptide binding disruption – biochemical, fluorescence polarization, FITC-TR3 peptide, selectivity assay for Bfl-1 inhibitor project, primary screen (AID 748).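 Note: plate controls were wells without compound for no effect and wells lacking Bcl-B protein for full effect.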 The settings on record: FP displacement of FITC-TR3 peptide from Bcl-B; at 20 µM; stronger effect = higher value. Background: Fluorescence polarisation rises when a labelled molecule tumbles more slowly, as on binding a larger partner.
Regarding `Cn1c(=O)c2c3c(sc2n2c(SCc4ccc5c(c4)OCO5)nnc12)COC(C)(C)C3`, the displacement was -8.4%.
`COCCCn1c2nc3ccccc3nc2c2c(=O)n(Cc3ccc(Cl)cc3)cnc21`: the displacement was -3.8%.
Regarding `c1ccc(CSc2n[nH]c(-c3ccco3)n2)cc1`, the displacement is -8.3%.
Consider `COc1cc(-c2nnc(SCc3cc(=O)oc4cc(C)ccc34)o2)cc(OC)c1OC`, for which the displacement was -10.8%.
Take `COc1cccc(C(=O)NC2CC3CCCC(C2)N3CC(=O)Nc2ccc(N(C)C)cc2)c1` (centres undefined): the displacement was 7.7%.
Next, `COc1ccc(CN2C(=O)CN(C3CCCCCC3)C(=O)C2c2ccc(F)cc2)cc1` (centres undefined): -2.9%; `COc1ccc(C2=Nn3c(nnc3-c3ccco3)SC2)cc1`: 0.6%; `CC1(C)CC(NC(=O)c2coc(=O)c(Br)c2)CC(C)(C)N1`: 6.4%.
Regarding `CC1(C)OC(=O)C2(Cc3ccccc3N3CCCCC32)C(=O)O1` (centres undefined), the displacement was 3.5%.
With `CCOC(=O)c1sc(/N=C/N(C)C)c(C(=O)OCC)c1C`, the displacement is -16.8%.
In the case of `COc1cc(CCC(=O)OCC(=O)Nc2ncc(Cl)cc2Cl)cc(OC)c1OC` it was 32.6%.
`O=C(CCS(=O)(=O)c1ccc(Br)cc1)N1CCN(Cc2ccccc2)CC1`: the displacement was -5%.
As for `CSCCC(NC(=O)c1ccco1)C(=O)OCC(=O)Nc1ncc(Cl)c(C)c1Cl` (centres undefined), the displacement was 14.7%.
As for `CCC(=O)Nc1cccc(Br)c1`, the displacement was -1.7%.
Consider `C=CCn1c(SCC(=O)Nc2ncc(Cc3cc(Cl)ccc3Cl)s2)nnc1-c1ccncc1`, for which the displacement is -3.4%.
For the compound `CCn1c(SCC(=O)N2CCOCC2)nc2sc3c(c2c1=O)CCCC3`, the displacement is 4%.
As for `CC(=O)Nc1ccc(S(=O)(=O)NC2=C(N3CCN(c4ccc(F)cc4)CC3)C(=O)c3ccccc3C2=O)cc1`, the displacement was 30.5%.
Next, `CCS(=O)(=O)N1Cc2ccccc2CC1C(=O)N1CCN(c2ccccc2)CC1` (centres undefined): 27%.
With `COC(=O)CCc1c(C)[nH]c(C(=O)OCc2ccccc2)c1C`, the displacement was -0.4%.
Take `Cc1cc2c(c(=O)n1CC1CCCO1)C(c1ccco1)C(C#N)=C(N)O2` (centres undefined): the displacement was -1.3%.
Turning to `c1coc(-c2nc3ccccc3nc2-c2ccco2)c1`, the displacement is 22%.
Consider `O=C1CCSc2cccc3cccc(c23)N1`, for which the displacement is -2.2%.
Next, `Cc1ccc(C=C2C(=O)c3ccccc3C2=O)s1`: 4.7%.
For `O=C1CC(=O)C(n2cncn2)C(c2c(F)cccc2Cl)C1` (centres undefined), the displacement was 1.3%.
Consider `OC1CCN(c2ncnc3nc[nH]c23)CC1`, for which the displacement is 2.2%.
Next, `COC(=O)Cc1[nH]n(-c2nc3ccccc3s2)c(=O)c1C(C)=O`: -6.8%.
Regarding `CC(=O)c1c(C)[nH]c(C(=O)Nc2c(C)n(C)n(-c3ccccc3)c2=O)c1C`, the displacement is 1%.
Next, `CCN1CCc2c(sc3c2c(NCc2ccco2)nc2nnnn23)C1`: 114%; `Cc1nn(-c2ccccn2)c2c1-c1nc(N)ncc1CC2`: 6%.
As for `COc1ccccc1-c1nnc(NC(=O)C(C)SC2=NCCS2)s1` (centres undefined), the displacement is -10.4%.
Next, `COc1ccc2c(c1)c(=O)oc1cc(OCC(=O)N3CCCC(C)C3)ccc12` (centres undefined): 31.5%.
In the case of `O=C(Nc1ccc2c(c1)OCO2)c1cnn2c(C(F)(F)F)cc(-c3ccco3)nc12`, the displacement was 10.1%.
Take `c1ccc(Sc2cnc3ccccc3n2)cc1`: the displacement is -0.3%.
With `Cc1c(C#N)c2ccccc2n1CC(=O)NC(C)c1ccccc1` (centres undefined), the displacement is 2.1%.
Turning to `Cc1ccc(-c2cc(C(F)(F)F)n3nc(C(=O)Nc4c(C)n(C)n(-c5ccccc5)c4=O)cc3n2)cc1`, the displacement was -12.8%.
Take `CC(C)CN(C(=O)COC(=O)c1ccc2c(c1)NC(=O)CS2)C1CCS(=O)(=O)C1` (centres undefined): the displacement was 8.5%.
Consider `Clc1cccc(/C=N\Nc2nccs2)c1`, for which the displacement was -14.4%.
On to `Cc1ccc(OCC(=O)Nc2ccc(N3CCOCC3)cc2)cc1`, for which the displacement is 4.4%.
Next, `Cc1ccc(C(=O)NC2CCCc3ccccc32)o1` (centres undefined): 1.5%.
As for `Cc1cc(C(F)F)n2ncc(C(=O)N3CCC(C(N)=O)CC3)c2n1`, the displacement is 10.5%.
With `Cc1sc2nc(SCc3nc4ccccc4[nH]3)n(Cc3ccco3)c(=O)c2c1C`, the displacement is -8.7%.
Next, `Cc1ccc(/C=N/NC(=O)c2cccs2)cc1[N+](=O)[O-]`: -1.9%; `Cc1ccc(C)c(NC(=O)C2C(c3ccccc3)C2(Cl)Cl)c1` (centres undefined): -7.6%.
On to `CC1CCCN(C(=O)c2ccc3c(c2NCCO)C(=O)c2ccccc2C3=O)C1` (centres undefined), for which the displacement was 37%.
Turning to `Cc1cc(C)cc(NC(=O)Cn2cc3c(n2)CCCCC3)c1`, the displacement was 2.8%.
Regarding `Cc1ccc(C(C(=O)NCc2ccco2)N(C(=O)Cn2nnc3ccccc32)c2ccccc2)o1` (centres undefined), the displacement was 2.5%.
Consider `COC(=O)c1cccc(NC(=O)CSc2nnc(C)n2Cc2ccccc2)c1`, for which the displacement was -10.5%.
On to `Cc1cccc(OCC(=O)Nc2ccc(N3CCN(S(C)(=O)=O)CC3)cc2)c1C`, for which the displacement is -12.3%.
Next, `Cc1cc(=S)cc(C)n1CCCn1ccnc1`: -6.1%.
Turning to `Cc1nc2sc3c(c2c(=O)[nH]1)CCC3`, the displacement was -1.1%.
On to `COc1ccc2c3c(cccc13)N(C)N=C2C`, for which the displacement is 20.3%.
Next, `Cc1ccc(NC(=O)CCc2ccc(S(=O)(=O)N3CCOCC3)cc2)c(C)c1`: 13.6%.
In the case of `CCOC(=O)C1=C(O)/C(=C/N(C)C)N=C1C` it was -3.9%.
For the compound `Cc1ccc(S(=O)(=O)NC(=O)c2cc(C)n(CCCN3CCOCC3)c2C)cc1`, the displacement was 8.5%.
Regarding `Nc1cc(N)nc(SCC(=O)c2ccccc2)n1`, the displacement was -7.4%.
In the case of `CCOC(=O)c1nc2sc3c(c2c(=O)[nH]1)CCCC3`, the displacement is -2.6%.
With `CC1Cc2ccccc2N1C(=O)CSc1nc2cc3c(cc2cc1C#N)OCO3` (centres undefined), the displacement was 3.7%.
In the case of `CC(C)OC(=O)C(NC(=O)c1ccccc1)=C1CCCCC1` it was -12.9%; in that of `Clc1ccc(-c2nc3ccccc3n2OCc2ccccc2)cc1`, -9%.
For `CC(=O)Nc1ccc(NC(=O)C(C)n2nc([N+](=O)[O-])c(Br)c2C)cc1` (centres undefined), the displacement is -5.9%.
For the compound `Cc1cc(NC(=O)CN2CCN(S(=O)(=O)c3ccc4ccccc4c3)CC2)no1`, the displacement was -1%.
On to `CCCn1c(=O)c2ccccc2n2c(SCC(=O)c3ccc(F)cc3)nnc12`, for which the displacement was -0.8%.
For `O=C(c1cc2c(s1)CCCCC2)N1CCN(c2ncccn2)CC1`, the displacement is -2.1%.
With `Cc1ccsc1/C=N/n1cnc2sc(C)c(C)c2c1=O`, the displacement was -9.7%.
`CCOC(=O)c1ccccc1NC(=O)CC(C)CC(=O)O` (centres undefined): the displacement was -5.5%.
For the compound `O=C(CCC1CCCC1)N1CCN(S(=O)(=O)Cc2ccccc2)CC1`, the displacement is -7.6%.
In the case of `Cc1cccc(NC(=O)CSc2nnc(-c3ccco3)c(-c3ccco3)n2)c1C` it was 37.3%.
As to `O=C(CNC(=O)c1ccco1)NCC(=O)OCc1ccccc1Br`, the displacement was -3.7%.
Next, `COc1ccc(CNC(=O)c2noc3c2CCCC3)cc1`: -8.9%; `O=C(COC(=O)c1cc(-c2ccco2)nc2ccccc12)NCc1ccccc1`: -3%; `COc1ccc(C(=O)N2CCOCC2)cc1Br`: -9.8%.
As to `COc1ccc(OC)c(C2=NO[C@@H]3C(=O)N(c4cc(Cl)ccc4OC)C(=O)[C@H]23)c1`, the displacement was 6%.
In the case of `COc1ccc(NC(=O)C2CCN(C(=O)c3ccc(OC)cc3)CC2)cc1`, the displacement was 3.5%.
As to `C/C(Cl)=C/Cn1c(=O)c2c(nc(Br)n2Cc2ccccc2)n(C)c1=O`, the displacement was 4.3%.
For `c1ccc(-c2cn3c(n2)CCc2ccc4cccnc4c2-3)cc1`, the displacement is -7.4%.
For `O=C1C(C2=NC(C(=O)O)C3C(=O)N(c4ccccc4)C(=O)C23)=C(O)c2ccccc21` (centres undefined), the displacement is -7%.
Consider `O=C(O)c1cnn2c(C(F)(F)F)cc(-c3ccco3)nc12`, for which the displacement is 35.7%.
As for `CCCC(=O)Nc1ccc2oc(-c3ccc(OC)c(Br)c3)nc2c1`, the displacement was -48.6%.
In the case of `CC1(C)OC(=O)C(=CNc2ccccc2F)C(=O)O1` it was 5.4%; in that of `COc1cc2c(cc1OC)CN(C(C)C(=O)Nc1ccc(NC(C)=O)cc1)CC2` (centres undefined), 2.9%.
`O=C(NCc1ccncc1)C1CCCCC1`: the displacement was -9%.
With `CC1Cc2nc(SCC(=O)NC3CCCCC3)n(C)c(=O)c2S1` (centres undefined), the displacement was -2.6%.
`CCOc1cc(N2CCOCC2)c(OCC)cc1NC(=O)c1cc(-c2ccco2)nc2ccccc12`: the displacement is 25.3%.
Take `O=C(CN1C(=O)C2CC=CCC2C1=O)Nc1nc2ccccc2[nH]1` (centres undefined): the displacement was 7.6%.
Regarding `O=C(CSCc1ccc(Cl)cc1)c1ccco1`, the displacement was 16.6%.
As for `COc1ccc(S(=O)(=O)Cc2ccc(C(=O)N3CCc4ccccc4C3)o2)cc1`, the displacement was 9.8%.
With `COc1cccc(Cn2c(-c3cccs3)noc2=O)c1`, the displacement is -1.2%.
As for `O=c1c(-c2ccccc2)coc2c(CN3CCCC3)c(O)ccc12`, the displacement was 0.4%.
`CCC1CCCCN1C(=O)COC(=O)c1n[nH]c2ccccc12` (centres undefined): the displacement was -6%.
In the case of `CC(=O)c1ccc(N2CCN(c3ncc(C(F)(F)F)cc3Cl)CC2)cc1`, the displacement was -8.1%.
For `CC1CC(C)CN(C(=O)c2cc3c(s2)CCC3)C1` (centres undefined), the displacement is 0.4%.
With `CN(C)c1ccc2c(O)cc(=O)n(C)c2c1`, the displacement is 13%.
For `Cc1ccc(CC(=O)OCCNC(=O)c2cccnc2)cc1`, the displacement is 1.8%.
Consider `CCSc1nnc(NC(=O)c2ccccn2)s1`, for which the displacement was 2.1%.
As to `c1coc(CNc2c3c(nc4ccccc24)CCC3)c1`, the displacement was 26.6%.
Next, `Cc1ccc(SCC(=O)Nc2ccc(-c3nnc(-c4ccco4)o3)cc2)cc1`: -9.5%; `COc1ccc(C)cc1NS(=O)(=O)c1cn(C)c(=O)n(C)c1=O`: -4.4%.
Next, `Cc1ccccc1C(=O)/C=C1/c2ccccc2CC(C)(C)N1C`: 4.3%; `CCOC(=O)c1[nH]c(C(=O)O)c(CCN(CC)CC)c1C`: 0.1%.

(Values after PubChem BioAssay AID748 (Sanford-Burnham Center for Chemical Genomics, 2007).)
